# B1: unnamed (peptide)
# chain: EVTPKVPERPSRRKT
# B2: unnamed (peptide)
# chain: VRVKKRPLIRPLNSS
# B3: unnamed (peptide)
# chain: RPKRRAPPPVPKKPS
# Assays:
# Experiment in all cases: SPOT peptide array binding signal intensity (averaged, normalized) (arbitrary units (background-subtracted, floor 0; scale differs between SH3 domains)); higher = stronger binding of the SH3 domain to the peptide
# AgAbp1 = target: AgAbp1
# In short: (§1)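 Four yeast species supplied the SH3 domains, which were expressed as GST fusions in E. coli BL21(DE3) and purified on glutathione Sepharose. Incubation with cellulose membranes carrying synthetic 15-mer peptides, cysteines exchanged for serines, ran overnight at 4°C at 10 μg/ml in TBS-based blocking buffer. Binding signal is reported as normalized, background-subtracted spot intensity averaged over replicates, in arbitrary units not shared between domains.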
# AgBbc1 = target: AgBbc1
# In short: as §1
# AgBem1-D1 = target: AgBem1-D1
# In short: as §1
# AgBzz1-D1 = target: AgBzz1-D1
# In short: as §1
# AgBzz1-D2 = target: AgBzz1-D2
# In short: as §1
# AgCyk3 = target: AgCyk3
# In short: as §1
# AgFus1 = target: AgFus1
# In short: as §1
# AgHof1 = target: AgHof1
# In short: as §1
# AgHse1 = target: AgHse1
# In short: as §1
# AgLsb1 = target: AgLsb1
# In short: as §1
# AgLsb4 = target: AgLsb4
# In short: as §1
# AgMyo5 = target: AgMyo5
# In short: as §1
# AgNbp2 = target: AgNbp2
# In short: as §1
# AgRvs167 = target: AgRvs167
# In short: as §1
# AgSho1 = target: AgSho1
# In short: as §1
# AgSla1-D1-D2 = target: AgSla1-D1-D2
# In short: as §1
# AgSla1-D3 = target: AgSla1-D3
# In short: as §1
# CaAbp1-D1 = target: CaAbp1-D1
# In short: as §1
# CaAbp1-D2 = target: CaAbp1-D2
# In short: as §1
# CaBbc1 = target: CaBbc1
# In short: as §1
# CaBem1-D1 = target: CaBem1-D1
# In short: as §1
# CaBzz1-D1 = target: CaBzz1-D1
# In short: as §1
# CaBzz1-D2 = target: CaBzz1-D2
# In short: as §1
# CaCyk3 = target: CaCyk3
# In short: as §1
# CaFus1 = target: CaFus1
# In short: as §1
# CaHof1 = target: CaHof1
# In short: as §1
# CaHse1 = target: CaHse1
# In short: as §1
# CaLsb1 = target: CaLsb1
# In short: as §1
# CaLsb4 = target: CaLsb4
# In short: as §1
# CaMyo5 = target: CaMyo5
# In short: as §1
# CaNbp2 = target: CaNbp2
# In short: as §1
# CaRvs167 = target: CaRvs167
# In short: as §1
# CaRvs167-3 = target: CaRvs167-3
# In short: as §1
# CaSho1 = target: CaSho1
# In short: as §1
# CaSla1-D1-D2 = target: CaSla1-D1-D2
# In short: as §1
# CaSla1-D3 = target: CaSla1-D3
# In short: as §1
# ScAbp1 = target: ScAbp1
# In short: as §1
# ScBbc1 = target: ScBbc1
# In short: as §1
# ScBem1-D1 = target: ScBem1-D1
# In short: as §1
# ScBzz1-D1 = target: ScBzz1-D1
# In short: as §1
# ScBzz1-D2 = target: ScBzz1-D2
# In short: as §1
# ScCyk3 = target: ScCyk3
# In short: as §1
# ScFus1 = target: ScFus1
# In short: as §1
# ScHof1 = target: ScHof1
# In short: as §1
# ScHse1 = target: ScHse1
# In short: as §1
# ScLsb1 = target: ScLsb1
# In short: as §1
# ScLsb2 = target: ScLsb2
# In short: as §1
# ScLsb3 = target: ScLsb3
# In short: as §1
# ScLsb4 = target: ScLsb4
# In short: as §1
# ScMyo3 = target: ScMyo3
# In short: as §1
# ScMyo5 = target: ScMyo5
# In short: as §1
# ScNbp2 = target: ScNbp2
# In short: as §1
# ScPex13 = target: ScPex13
# In short: as §1
# ScRvs167 = target: ScRvs167
# In short: as §1
# ScSho1 = target: ScSho1
# In short: as §1
# ScSla1-D1-D2 = target: ScSla1-D1-D2
# In short: as §1
# ScSla1-D3 = target: ScSla1-D3
# In short: as §1
# SpAbp1-D1 = target: SpAbp1-D1
# In short: as §1
# SpBbc1 = target: SpBbc1
# In short: as §1
# SpBzz1-D1 = target: SpBzz1-D1
# In short: as §1
# SpBzz1-D2 = target: SpBzz1-D2
# In short: as §1
# SpCyk3 = target: SpCyk3
# In short: as §1
# SpHof1 = target: SpHof1
# In short: as §1
# SpHof1-2 = target: SpHof1-2
# In short: as §1
# SpHof1-3 = target: SpHof1-3
# In short: as §1
# SpHse1 = target: SpHse1
# In short: as §1
# SpLsb1 = target: SpLsb1
# In short: as §1
# SpLsb4 = target: SpLsb4
# In short: as §1
# SpMyo1 = target: SpMyo1
# In short: as §1
# SpNbp2 = target: SpNbp2
# In short: as §1
# SpPex13 = target: SpPex13
# In short: as §1
# SpRvs167 = target: SpRvs167
# In short: as §1
# SpSla1-D1-D2 = target: SpSla1-D1-D2
# In short: as §1
# SpSla1-D3 = target: SpSla1-D3
# In short: as §1
binder,measurement,setting,value
B1,SPOT peptide array binding signal intensity,AgAbp1,377
same,SPOT peptide array binding signal intensity,AgBbc1,2180
same,SPOT peptide array binding signal intensity,AgBem1-D1,13
same,SPOT peptide array binding signal intensity,AgBzz1-D1,819
same,SPOT peptide array binding signal intensity,AgBzz1-D2,136
same,SPOT peptide array binding signal intensity,AgCyk3,1
same,SPOT peptide array binding signal intensity,AgFus1,4.5
same,SPOT peptide array binding signal intensity,AgHof1,21.8
same,SPOT peptide array binding signal intensity,AgHse1,47
same,SPOT peptide array binding signal intensity,AgLsb1,39.9
same,SPOT peptide array binding signal intensity,AgLsb4,2480
same,SPOT peptide array binding signal intensity,AgMyo5,1.25
same,SPOT peptide array binding signal intensity,AgNbp2,44.5
same,SPOT peptide array binding signal intensity,AgRvs167,11.3
same,SPOT peptide array binding signal intensity,AgSho1,8.25
same,SPOT peptide array binding signal intensity,AgSla1-D1-D2,≤ 0
same,SPOT peptide array binding signal intensity,AgSla1-D3,7.75
same,SPOT peptide array binding signal intensity,CaAbp1-D1,324
same,SPOT peptide array binding signal intensity,CaAbp1-D2,620
same,SPOT peptide array binding signal intensity,CaBbc1,2760
same,SPOT peptide array binding signal intensity,CaBem1-D1,24
same,SPOT peptide array binding signal intensity,CaBzz1-D1,1370
same,SPOT peptide array binding signal intensity,CaBzz1-D2,406
same,SPOT peptide array binding signal intensity,CaCyk3,420
same,SPOT peptide array binding signal intensity,CaFus1,≤ 0
same,SPOT peptide array binding signal intensity,CaHof1,4.88
same,SPOT peptide array binding signal intensity,CaHse1,316
same,SPOT peptide array binding signal intensity,CaLsb1,≤ 0
same,SPOT peptide array binding signal intensity,CaLsb4,6660
same,SPOT peptide array binding signal intensity,CaMyo5,≤ 0
same,SPOT peptide array binding signal intensity,CaNbp2,80.8
same,SPOT peptide array binding signal intensity,CaRvs167,177
same,SPOT peptide array binding signal intensity,CaRvs167-3,2
same,SPOT peptide array binding signal intensity,CaSho1,≤ 0
same,SPOT peptide array binding signal intensity,CaSla1-D1-D2,786
same,SPOT peptide array binding signal intensity,CaSla1-D3,0.5
same,SPOT peptide array binding signal intensity,ScAbp1,141
same,SPOT peptide array binding signal intensity,ScBbc1,2080
same,SPOT peptide array binding signal intensity,ScBem1-D1,10
same,SPOT peptide array binding signal intensity,ScBzz1-D1,57.5
same,SPOT peptide array binding signal intensity,ScBzz1-D2,11.8
same,SPOT peptide array binding signal intensity,ScCyk3,1.53e-05
same,SPOT peptide array binding signal intensity,ScFus1,5
same,SPOT peptide array binding signal intensity,ScHof1,11.5
same,SPOT peptide array binding signal intensity,ScHse1,≤ 0
same,SPOT peptide array binding signal intensity,ScLsb1,842
same,SPOT peptide array binding signal intensity,ScLsb2,508
same,SPOT peptide array binding signal intensity,ScLsb3,6280
same,SPOT peptide array binding signal intensity,ScLsb4,5280
same,SPOT peptide array binding signal intensity,ScMyo3,1.5
same,SPOT peptide array binding signal intensity,ScMyo5,≤ 0
same,SPOT peptide array binding signal intensity,ScNbp2,270
same,SPOT peptide array binding signal intensity,ScPex13,1490
same,SPOT peptide array binding signal intensity,ScRvs167,924
same,SPOT peptide array binding signal intensity,ScSho1,28.5
same,SPOT peptide array binding signal intensity,ScSla1-D1-D2,2340
same,SPOT peptide array binding signal intensity,ScSla1-D3,69.4
same,SPOT peptide array binding signal intensity,SpAbp1-D1,130
same,SPOT peptide array binding signal intensity,SpBbc1,1260
same,SPOT peptide array binding signal intensity,SpBzz1-D1,514
same,SPOT peptide array binding signal intensity,SpBzz1-D2,≤ 0
same,SPOT peptide array binding signal intensity,SpCyk3,0.75
same,SPOT peptide array binding signal intensity,SpHof1,25.4
same,SPOT peptide array binding signal intensity,SpHof1-2,74.4
same,SPOT peptide array binding signal intensity,SpHof1-3,73.8
same,SPOT peptide array binding signal intensity,SpHse1,51.2
same,SPOT peptide array binding signal intensity,SpLsb1,1550
same,SPOT peptide array binding signal intensity,SpLsb4,6800
same,SPOT peptide array binding signal intensity,SpMyo1,4.25
same,SPOT peptide array binding signal intensity,SpNbp2,9.5
same,SPOT peptide array binding signal intensity,SpPex13,≤ 0
same,SPOT peptide array binding signal intensity,SpRvs167,1310
same,SPOT peptide array binding signal intensity,SpSla1-D1-D2,48.5
same,SPOT peptide array binding signal intensity,SpSla1-D3,2
B2,SPOT peptide array binding signal intensity,SpBzz1-D2,≤ 0
same,SPOT peptide array binding signal intensity,SpCyk3,≤ 0
same,SPOT peptide array binding signal intensity,SpHof1,188
same,SPOT peptide array binding signal intensity,SpHof1-2,12.5
same,SPOT peptide array binding signal intensity,SpHof1-3,373
same,SPOT peptide array binding signal intensity,SpHse1,279
same,SPOT peptide array binding signal intensity,SpLsb1,14.5
same,SPOT peptide array binding signal intensity,SpLsb4,135
same,SPOT peptide array binding signal intensity,SpMyo1,5.5
same,SPOT peptide array binding signal intensity,SpNbp2,773
same,SPOT peptide array binding signal intensity,SpPex13,17
same,SPOT peptide array binding signal intensity,SpRvs167,3.67
same,SPOT peptide array binding signal intensity,SpSla1-D1-D2,≤ 0
same,SPOT peptide array binding signal intensity,SpSla1-D3,2
B3,SPOT peptide array binding signal intensity,AgAbp1,5860
same,SPOT peptide array binding signal intensity,AgBbc1,1090
same,SPOT peptide array binding signal intensity,AgBem1-D1,166
same,SPOT peptide array binding signal intensity,AgBzz1-D1,3720
same,SPOT peptide array binding signal intensity,AgBzz1-D2,825
same,SPOT peptide array binding signal intensity,AgCyk3,1
same,SPOT peptide array binding signal intensity,AgFus1,63.5
same,SPOT peptide array binding signal intensity,AgHof1,380
same,SPOT peptide array binding signal intensity,AgHse1,294
same,SPOT peptide array binding signal intensity,AgLsb1,1120
same,SPOT peptide array binding signal intensity,AgLsb4,313
same,SPOT peptide array binding signal intensity,AgMyo5,124
same,SPOT peptide array binding signal intensity,AgNbp2,4930
same,SPOT peptide array binding signal intensity,AgRvs167,191
same,SPOT peptide array binding signal intensity,AgSho1,650
same,SPOT peptide array binding signal intensity,AgSla1-D1-D2,274
same,SPOT peptide array binding signal intensity,AgSla1-D3,577
same,SPOT peptide array binding signal intensity,CaAbp1-D1,2320
same,SPOT peptide array binding signal intensity,CaAbp1-D2,4720
same,SPOT peptide array binding signal intensity,CaBbc1,1840
same,SPOT peptide array binding signal intensity,CaBem1-D1,78.5
same,SPOT peptide array binding signal intensity,CaBzz1-D1,7010
same,SPOT peptide array binding signal intensity,CaBzz1-D2,4680
same,SPOT peptide array binding signal intensity,CaCyk3,55
same,SPOT peptide array binding signal intensity,CaFus1,350
same,SPOT peptide array binding signal intensity,CaHof1,0.5
same,SPOT peptide array binding signal intensity,CaHse1,666
same,SPOT peptide array binding signal intensity,CaLsb1,≤ 0
same,SPOT peptide array binding signal intensity,CaLsb4,2700
same,SPOT peptide array binding signal intensity,CaMyo5,2.5
